Screening results as filed in PubChem.
This is a sample that favours compounds with a hit; in the whole collection about 11% have one here.
HPGD inh: blocks human HPGD enzyme activity. P15428. purified HPGD, NADH fluorescence kinetic, PGE2 substrate. Potency, µM, inactives show at the top dose activity change, negative = inhibition, hits mostly inhibitors. 4.3% of 150,000 active; note: potency is the fitted concentration of half-maximal effect
Target sequence (P15428 whole entry, looked up): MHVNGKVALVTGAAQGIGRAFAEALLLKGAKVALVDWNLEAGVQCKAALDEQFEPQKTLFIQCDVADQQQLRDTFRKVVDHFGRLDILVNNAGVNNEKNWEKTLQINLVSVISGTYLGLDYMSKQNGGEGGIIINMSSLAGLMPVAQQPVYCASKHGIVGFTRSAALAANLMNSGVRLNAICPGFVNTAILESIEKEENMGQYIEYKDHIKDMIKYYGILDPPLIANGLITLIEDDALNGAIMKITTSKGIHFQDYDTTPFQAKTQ
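NADH formation kinetics: reaction with 30 uM PGE2 and 1 mM NAD+ (final), 20 nM enzyme, Tris-HCl pH 8 with Tween 20, after 15 min compound preincubation at room temperature. Fluorescence change, last versus first of five reads.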
ALDH1A1 block: ALDH1A1 (human) enzyme inhibition; 7.3% of 220,000 active; Purified ALDH1A1, NADH fluorescence, propionaldehyde substrate; Potency, µM (titrated, usually from 75.3 µM), without a hit: at the top dose activity, negative = inhibition, actives largely listed as inhibitors;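 note: potency is the fitted concentration of half-maximal effect; plate controls were no enzyme wells and a reference inhibitor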
PNC assembly inh: inhibitors of perinucleolar compartment assembly | PC3M PTB-GFP, PNC prevalence imaging, 16 h; hits give low values | activity change (PNC), negative = inhibition, % at 10 µM | 3.1% of 140,000 active;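 active = readout at or below -70, meaning at least 70% loss of cells showing the perinucleolar compartment, a nuclear body marking cancer cells; inconclusive = readout between -30 and a set limit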;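 note: plate controls were DMSO wells for no effect and camptothecin positive control wells for full effect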
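Read-out is percentage of cells bearing a perinucleolar compartment, from automated 20x imaging of fixed, Hoechst-stained PC3M PTB-GFP cells. Cells were seeded 4 h, then exposed 16 h to compound (23 nl of library stock) in duplicate plates.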
The depositor's hits bear a star; ? = inconclusive; nt = no result shown; [ ] = another dose, or the depositor's remark. Unless noted, calls come from the whole dose curve; as a rule, active = well fitted inhibition curve with a large enough effect (not every such curve was filed as active); inconclusive = small, poorly fitted or top-dose-only effect, or another doubt; inactive = no such curve, though single readings can be large or run the other way. Unless noted, % is set by controls: 0 for no effect and ±100 for the full control effect.

SMILES	HPGD inh	ALDH1A1 block	PNC assembly inh
Cc1cn([C@H]2C=C[C@@H](CO)O2)c(=O)[nH]c1=O	-6%	0%	65
COc1cccc(C(=O)Nc2nc(C)cs2)c1	?	8%	18
COC(=O)C/C=C\[C@@H](C)[C@@H](/C=N\O[C@@H](C)c1cn([C@H](CO)Cc2ccccc2)nn1)NS(=O)(=O)c1ccc(C)cc1	nt	4%[13.5 µM]	nt
O=S(=O)(O)c1cc(O)c2c(O)c(N=Nc3cccc4ccccc34)c(S(=O)(=O)O)cc2c1	-13%	6%[13.5 µM]	nt
Cc1ccc(-n2c(C)cc(C(=O)COc3cccnc3[N+](=O)[O-])c2C)cc1	-18%	?	-14
O=C(NCCCc1ccccc1)c1ccc(Br)o1	25µM*	?	9
O=C(CSc1nnc(-c2ccncc2)n1Cc1ccco1)Nc1nccs1	-7%	1%	-100*
CCn1c(-c2ccsc2)nc2c1c(=O)[nH]c(=O)n2Cc1ccccc1	-24%	-9%	-21
CC(C(=O)N1CCN(c2ccc([N+](=O)[O-])cc2)CC1)N1C(=O)C2CC=CCC2C1=O (centres undefined)	nt	-98%	nt
Cc1cc(C)n2nc(C(=O)OCC(=O)Nc3ccc4c(c3)OCO4)nc2n1	-15%	0%	-94*
Cc1ccc(Cn2ccsc2=NC(=O)CCl)cc1	nt	10µM*	nt
CCC(C)c1ccc(NC(=O)c2cccnc2)cc1 (centres undefined)	-11%	?	1
CCN(CC)S(=O)(=O)c1ccc(OC)c(NC(=S)Nc2cccc(C)c2)c1	-14%	11µM*	15
CC1CCN(C(=O)COc2ncnc3ccccc23)CC1	nt	-6%	nt
Cc1cccc(NC(=O)CSc2nnc(NC(=O)c3ccco3)s2)c1	nt	-160%	nt
CNc1cc(-c2ccccc2C(F)(F)F)ncn1	nt	3%	nt
CCOC(=O)C1=C(C)NC(C)=C(C(=O)OCC)C1c1cn(-c2ccccc2)nc1-c1ccco1	15%	?	-25
COc1ccc(CN(CC2CCC(C(=O)O)CC2)C(=S)Nc2cc(C)ccc2C)cc1 (centres undefined)	nt	3.5µM*	nt
O=C1c2ccccc2C(=O)N1CCCCN(C(=O)c1ccc(Cl)s1)c1ccc(Cl)cc1	-17%	4.5µM*	94
Cn1c(CNC(=O)c2ccc(F)cc2)nc2ccccc21	-10%	6%	-29
Cc1cccc(C(=O)NNC(=O)c2ccc(Br)cc2)c1	nt	9%	nt
CN(C)CC1CCCCC1C1(O)c2ccccc2CSc2sccc21 (centres undefined)	-6%	-2%	-11
Cn1cc(CNCc2ccc(-n3cccn3)cc2)c(-c2ccccc2F)n1	nt	13%	nt
CSc1ccccc1C(=O)C1CCCN(C(=O)c2cc(C(C)C)no2)C1 (centres undefined)	nt	18µM*	nt
O=C(CCn1c(=S)[nH]c2ccccc2c1=O)NCC1CCCO1 (centres undefined)	28µM*	?	36
SMILES	HPGD inh	ALDH1A1 block	PNC assembly inh
O=C(O)/C=C/C(=O)N(Cc1ccc2c(c1)OCO2)C1CC(=O)N(CCc2ccccc2)C1=O (centres undefined)	nt	11%	nt
O=C1C2CCCN2c2ccc(S(=O)(=O)N3CCOCC3)cc2N1Cc1ccccc1F (centres undefined)	-15%	?	-14
CC(=O)Nc1ccc(N(C(=O)CNC(=O)c2ccco2)C(C(=O)NCC2CCCO2)c2ccccc2)cc1 (centres undefined)	nt	-1%	nt
CC1CCc2c(sc3nc(CN4CCOCC4)nc(Sc4ccccc4)c23)C1 (centres undefined)	-6%	25µM*	11
Cn1nccc1C(=O)Oc1cccc(/C=N/NC(=O)c2ccccc2O)c1	nt	12%	nt
CC(C)c1ccccc1NC(=O)COC(=O)c1cc(=O)[nH]c(=O)[nH]1	nt	10%	nt
Cc1nc2[nH]c(=O)[nH]c(=O)c2[nH]1	-10%	-9%	nt
O=C(Nc1ccc(NC(=O)C2CC2)nc1)c1ccco1	-8%	0%	3
Cc1ccc(S(=O)(=O)N(C(=O)c2ccncc2)c2ccc(OC(=O)c3ccncc3)c3ccccc23)c(C)c1	28µM*	7.9µM*	22
CC(=O)Nc1ccc(S(=O)(=O)N(C)CC(=O)OCC(=O)Nc2cccnc2Cl)cc1	-4%	7%	-1
CCC(NC(=O)CCc1ccccc1)c1ccccc1 (centres undefined)	nt	4%	nt
NC(=O)N/N=C\c1cc(Br)ccc1O	-21%	-3%	7
CC(=C1C(=O)c2ccccc2C1=O)N1CCN(C/C=C/c2ccccc2)CC1	-7%	8.9µM*	43
CCOC(=O)C1(Cc2ccccc2)CCCN(Cc2ccc(OCC)c(CO)c2)C1 (centres undefined)	nt	5%	nt
CCC(=O)c1ccccc1OCCCN1C(=O)NC(C)(C)C1=O	-11%	10µM*	-11
O=C(O)/C=C\c1c2ccc(=O)c(O)c-2oc2c(O)c(O)ccc12	2.8µM*	3%[13.5 µM]	nt
Cc1cc(NC(=O)CN2C(=O)NC3(CCCCC3C)C2=O)no1 (centres undefined)	-5%	-8%	-6
COc1cc2c(cc1OC)C(C1C(=O)CC(C)CC1=O)N(C(=O)CCl)CC2 (centres undefined)	-8%	?	-21
COc1cc(CNc2ccc(CNc3ncn[nH]3)cc2)ccc1OCc1ccccc1	-18%	8%	-5
CCc1c(C)nc(SCC(=O)Nc2cccc(Br)c2)[nH]c1=O	3.5µM*	-4%	59
COC(=O)C[C@H]1c2ccccc2C2=C(C[C@@H](C)[C@H]3C(=O)NC(=O)[C@@H]23)N1C(=O)OC	-13%	-2%[13.5 µM]	nt
O=C(NCCN1CCOCC1)c1cc2sccc2n1Cc1ccc(Cl)cc1	16µM*	?	?
CCCCc1nnc(NC(=O)CN2C(=O)c3ccccc3C2=O)s1	nt	0%	nt
CSc1nc(N(C)NC(=O)c2ccc(F)cc2)c2ccccc2n1	-1%	17%	-83*
O=C(CCN1CCN(c2ccccc2)CC1)N/N=C/c1ccccc1OC(F)F	nt	-7%	nt
SMILES	HPGD inh	ALDH1A1 block	PNC assembly inh
CSc1c(SCc2ccccc2)cnn(-c2ccccc2)c1=O	-10%	?	?
COC(=O)C1=C(C)N(Cc2ccccc2)C2=C3C(=O)N(C)C(=O)C3[C@@](O)(C(=O)OC)C(=O)N2C1c1ccccc1 (some centres undefined)	nt	11%[13.5 µM]	nt
CCOC1=NC(C(=O)O)c2ccccc2/C(=C(/C)Cl)N1 (centres undefined)	-2%	4µM*	-8
Cc1ccccc1-n1nnnc1-c1ccccc1	-13%	4.5µM*	17
Cc1ccc(C(=O)N2NC(c3ccccc3F)C3C(=O)N(c4cccc(C)c4)C(=O)C32)cc1 (centres undefined)	-28%	2.5µM*	38
O=C(CO/N=C/c1ccccc1OC(F)F)N1CCc2ccccc21	-10%	16µM*	5
Cc1c([N+](=O)[O-])c([N+](=O)[O-])nn1CC(=O)N1CCOCC1	nt	-3%	nt
NC(CSCSCC(N)C(=O)O)C(=O)O (centres undefined)	-1%	3%	nt
COc1ccc(-n2cccc2/C=C/[N+](=O)[O-])cc1	35µM*	?	38
Cc1nn(-c2ccccc2)c(N2CCCC2)c1/C=N/NC(=O)C1CC1	nt	2%	nt
COc1ccc(S(=O)(=O)NCC(c2cccnc2)N2CCN(c3ccc(F)cc3)CC2)cc1C (centres undefined)	-1%	?	?
Cc1ccccc1C(=O)NC(=S)NCC(=O)c1ccccc1	?	-7%	-27
CCOc1c(Cl)cc(CNCc2ccncc2)cc1OC	nt	6%	nt
Cc1ccc(N2C(=O)CS(=O)C(c3ccccc3)C2=O)cc1C (centres undefined)	nt	3.5µM*	nt
